Test results: PubChem BioAssay (EPA / NIEHS)
Inconclusive results are not listed. Active and inactive are the calls of the source. The calls were made as follows, unless noted: active = hit-call score of the fitted dose curve at least 0.9, where 1 is the maximum; inconclusive = response in the unintended direction; inactive = score below 0.9.

Tests used:
[1] = ACEA_ER_AUC_viability: ACEA Biosciences xCELLigence Real-Time Cell Analysis on Estrogen Receptor Agonism for Viability (AID 2283782);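 also: hit means loss of impedance signal meaning reduced cell growth or viability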
Procedure, shortened: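 Viability endpoint: reduced impedance area under the curve relative to DMSO, recorded by real-time electrode sensing over ~80 h of continuous exposure. Duplicate plates of T47D in hormone-depleted medium; eight concentrations, 1:4 dilutions, 100 uM maximum.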

[2] = CCTE_Harrill_HTTr_Viability_MCF7: CCTE's 6-hour Cell Viability Assessment for the High-Throughput Transcriptomics (HTTr) Platform, in MCF-7 cells cultured in DMEM + 10% fetal bovine serum, Harrill Lab (AID 2284010; active = hit-call score of the fitted dose curve at least 0.9, where 1 is the maximum; inactive = score below 0.9)
Procedure, shortened: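 Eight-point concentration series, six-hour exposure. Propidium iodide exclusion imaged to assess membrane integrity as a cytotoxicity readout; bidirectional fitting was done with DMSO as negative control and activity baseline.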

[3] = CCTE_Harrill_HTTr_Apoptosis_MCF7: CCTE's 6-hour Apoptosis Assessment for the High-Throughput Transcriptomics (HTTr) Platform, in MCF-7 cells cultured in DMEM + 10% fetal bovine serum, Harrill Lab (AID 2284011; active = hit-call score of the fitted dose curve at least 0.9, where 1 is the maximum; inactive = score below 0.9)
Procedure, shortened: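 High-content imaging of CellEvent Caspase 3/7 Green signal follows a six-hour exposure, with eight concentrations per chemical. MCF-7 cells grown in DMEM plus 10% fetal bovine serum; activity fitted in both directions against DMSO.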

[4] = biological target: Cellular tumor antigen p53 (Homo sapiens) (UniProt P04637); experiment: TOX21_p53_BLA_p2_ratio: Tox21 HCT-116 p53 Agonism Beta-lactamase Assay, Ratio, Phase 2 (AID 2283592)
Cellular tumor antigen p53 (Homo sapiens), sequence (P04637 whole entry, looked up): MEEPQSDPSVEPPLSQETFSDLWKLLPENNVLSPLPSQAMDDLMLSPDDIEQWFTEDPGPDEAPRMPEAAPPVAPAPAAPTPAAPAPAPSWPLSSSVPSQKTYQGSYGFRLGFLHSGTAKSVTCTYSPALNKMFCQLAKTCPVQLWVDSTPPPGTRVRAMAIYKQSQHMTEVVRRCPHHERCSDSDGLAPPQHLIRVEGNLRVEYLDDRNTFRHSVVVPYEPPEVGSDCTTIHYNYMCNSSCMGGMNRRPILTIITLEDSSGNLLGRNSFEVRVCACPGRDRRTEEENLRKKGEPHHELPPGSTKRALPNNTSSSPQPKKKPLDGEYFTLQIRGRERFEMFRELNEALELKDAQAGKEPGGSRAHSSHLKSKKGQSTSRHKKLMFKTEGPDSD
Procedure, shortened: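 Read-out is the blue/green (460/530 nm, 405 nm excitation) ratio after 2 h CCF4-AM loading, fitted as gain versus DMSO. Compounds, pinned at 217-fold dilution from DMSO stocks, stayed 16 h on HCT-116 beta-lactamase reporter cells seeded 5 h earlier.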

[5] = biological target: Cellular tumor antigen p53 (Homo sapiens) (UniProt P04637); experiment: TOX21_p53_BLA_p3_ratio: Tox21 HCT-116 p53 Agonism Beta-lactamase Assay, Ratio, Phase 3 (AID 2283596)
Procedure, shortened: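 Cells were seeded at 4000/well, rested 5 h at 37C, then dosed with DMSO compound solutions (217-fold dilution) for 16 h. CCF4-AM substrate was loaded for 2 h at room temperature, and the 460/530 nm emission ratio was fitted for gain of signal versus DMSO.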

[6] = TOX21_p53_BLA_p4_viability: Viability Assessment in the Tox21 HCT-116 p53 Agonism Beta-lactamase Assay, Phase 4 (AID 2283597);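 also: hits lower the luminescence signal meaning cytotoxicity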
Procedure, shortened: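 Cytotoxicity as reduced cellular ATP (CellTiter-Glo luminescence, 30 min room temperature), measured in the same wells following the CCF4 FRET p53 reading. Human HCT-116 cells received compounds in DMSO (217-fold dilution) for 16 h.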

[7] = TOX21_p53_BLA_p3_viability: Viability Assessment in the Tox21 HCT-116 p53 Agonism Beta-lactamase Assay, Phase 3 (AID 2283593);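 also: cells exposed to compound for 16 h before reading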
Procedure, shortened: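 Cellular ATP was quantified by CellTiter-Glo luminescence, read after 30 min at room temperature. Beforehand, HCT116 cells (4000/well) received compound 5 h post-seeding, 217-fold diluted from DMSO, then incubated 16 h at 37C.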

[8] = TOX21_p53_BLA_p5_viability: Viability Assessment in the Tox21 HCT-116 p53 Agonism Beta-lactamase Assay, Phase 5 (AID 2283600)
Procedure, shortened: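 Viability came from CellTiter-Glo ATP luminescence, read after 30 min at room temperature. Before this, HCT-116 p53-bla cells (4000/well) had 16 hours of compound exposure at 37C, with DMSO stocks diluted 217-fold on transfer.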

[9] = biological target: Cellular tumor antigen p53 (Homo sapiens) (UniProt P04637); experiment: TOX21_p53_BLA_p4_ratio: Tox21 HCT-116 p53 Agonism Beta-lactamase Assay, Ratio, Phase 4 (AID 2283601)
Procedure, shortened: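 Signal is the blue/green (460nm/530nm) ratio of cleaved versus uncleaved CCF4-AM substrate, read after 2 h substrate loading. Cells were HCT116 carrying the p53-responsive beta-lactamase reporter, dosed 16 h at 37C, 5% CO2; CellTiter-Glo measured in parallel.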

[10] = biological target: Cellular tumor antigen p53 (Homo sapiens) (UniProt P04637); experiment: TOX21_p53_BLA_p5_ratio: Tox21 HCT-116 p53 Agonism Beta-lactamase Assay, Ratio, Phase 5 (AID 2283599)
Procedure, shortened: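 Beta-lactamase reporter ratio (blue 460 nm over green 530 nm, 405 nm excitation) after 2 h CCF4-AM loading, in HCT-116 cells exposed 16 h at 37 C to compounds pinned at 217-fold dilution. Increases relative to DMSO baseline scored.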

Structure (SMILES): O=C(c1ccc(Cl)cc1)c1ccc(Cl)cc1
- outcome [1]: inactive
- outcome [2]: inactive
- outcome [3]: inactive

Structure (SMILES): COCCOC(=O)CC#N
- AC50 [1]: 50 µM (active)

Structure (SMILES): CCN1CCCC1CNC(=O)c1cc(S(N)(=O)=O)ccc1OC (stereo not drawn)
- outcome [2]: inactive
- outcome [3]: inactive

Structure (SMILES): C=CC[N+]1([C@H]2C[C@H]3[C@@H]4CC[C@H]5C[C@H](O)[C@@H](N6CCOCC6)C[C@]5(C)[C@H]4CC[C@]3(C)[C@H]2OC(C)=O)CCCC1
- outcome [4]: inactive
- outcome [5]: inactive
- outcome [6]: inactive

Structure (SMILES): CCC(O)c1ccccc1 (stereo not drawn)
- outcome [4]: inactive
- outcome [7]: inactive
- outcome [8]: inactive
- outcome [9]: inactive

Structure (SMILES): CS(=O)(=O)CCNCc1ccc(-c2ccc3ncnc(Nc4ccc(OCc5cccc(F)c5)c(Cl)c4)c3c2)o1
- outcome [4]: inactive
- outcome [7]: inactive
- outcome [10]: inactive
- outcome [9]: inactive

Structure (SMILES): COc1ccc(-c2cc(=O)c3c(O)cc(O[C@@H]4O[C@H](CO[C@@H]5O[C@@H](C)[C@H](O)[C@@H](O)[C@H]5O)[C@@H](O)[C@H](O)[C@H]4O)cc3o2)cc1O
- outcome [4]: inactive
- outcome [7]: inactive
- outcome [8]: inactive
- outcome [9]: inactive

Structure (SMILES): CNC(=O)c1ccccc1
- outcome [4]: inactive
- outcome [7]: inactive
- outcome [9]: inactive

Structure (SMILES): COC(=O)C(C)O (stereo not drawn)
- outcome [4]: inactive
- outcome [5]: inactive
- outcome [6]: inactive
- outcome [10]: inactive

Structure (SMILES): C[Se]CCC(N)C(=O)O (stereo not drawn)
- outcome [4]: inactive
- outcome [5]: inactive
- outcome [6]: inactive

Structure (SMILES): CCCCOC(=O)CC#N
- outcome [4]: inactive
- outcome [7]: inactive
- outcome [8]: inactive
- outcome [9]: inactive

Structure (SMILES): O=C1c2ccccc2C(=O)C1c1ccc(F)cc1
- outcome [4]: inactive
- outcome [5]: inactive
- outcome [6]: inactive
- outcome [10]: inactive

Structure (SMILES): C=CC(C)CCC=C(C)C (stereo not drawn)
- outcome [4]: inactive
- outcome [7]: inactive
- outcome [8]: inactive
- outcome [9]: inactive

Structure (SMILES): CCC(C)(CN(C)C)OC(=O)c1ccccc1 (stereo not drawn)
- outcome [4]: inactive
- outcome [5]: inactive
- outcome [6]: inactive
- outcome [10]: inactive

Structure (SMILES): CS(=O)(=O)c1ccc([C@@H](O)[C@@H](COC(=O)CN)NC(=O)C(Cl)Cl)cc1
- outcome [4]: inactive
- outcome [5]: inactive
- outcome [6]: inactive

Structure (SMILES): CCCCCCOC(=O)c1cccnc1
- outcome [4]: inactive
- outcome [7]: inactive
- outcome [8]: inactive
- outcome [9]: inactive

Structure (SMILES): OC[C@H]1O[C@@H](OCCc2ccc(O)cc2)[C@H](O)[C@@H](O)[C@@H]1O
- outcome [4]: inactive
- outcome [7]: inactive
- outcome [8]: inactive
- outcome [9]: inactive

Structure (SMILES): COc1ccc(CN(CCN(C)C)c2ncccn2)cc1
- outcome [4]: inactive
- outcome [5]: inactive

Structure (SMILES): CCOCCC(=O)OCC
- outcome [4]: inactive
- outcome [7]: inactive
- outcome [9]: inactive

Structure (SMILES): O=S1OCCO1
- outcome [4]: inactive
- outcome [5]: inactive

Structure (SMILES): CCCCc1ncc(/C=C(\Cc2cccs2)C(=O)O)n1Cc1ccc(C(=O)O)cc1
- outcome [4]: inactive
- outcome [7]: inactive
- outcome [10]: inactive
- outcome [9]: inactive

Structure (SMILES): CC/C(=C(/CC)c1ccc(OP(=O)(O)O)cc1)c1ccc(OP(=O)(O)O)cc1
- outcome [4]: inactive
- outcome [7]: inactive
- outcome [10]: inactive
- outcome [9]: inactive

Structure (SMILES): O=C1CCCC(=O)C1
- outcome [4]: inactive
- outcome [5]: inactive

Structure (SMILES): CCN1C(=O)c2ccccc2C1Nc1ccc(OCCN2CCCCC2)cc1 (stereo not drawn)
- outcome [4]: inactive
- outcome [7]: inactive
- outcome [10]: inactive
- outcome [9]: inactive

Structure (SMILES): CN[C@@H]1CCc2[nH]c3ccc(C(N)=O)cc3c2C1
- outcome [4]: inactive
- outcome [7]: inactive
- outcome [10]: inactive
- outcome [9]: inactive

Structure (SMILES): O=C1CC[C@@H](C(=O)N[C@H]2C[C@@H]2c2ccccc2)N1
- outcome [4]: inactive
- outcome [7]: inactive
- outcome [8]: inactive
- outcome [9]: inactive

Structure (SMILES): CCCCOC(=O)C(=O)Nc1cccc(-c2nn[nH]n2)c1
- outcome [4]: inactive
- outcome [5]: inactive
- outcome [6]: inactive

Structure (SMILES): Cc1ccnc2ccccc12
- outcome [4]: inactive
- outcome [5]: inactive

Structure (SMILES): O=C(O)CCC/C=C\C[C@@H]1[C@@H](/C=C/[C@@H](O)COc2cccc(Cl)c2)[C@H](O)C[C@@H]1O
- outcome [4]: inactive
- outcome [5]: inactive

Structure (SMILES): CCC(CO)(CO)CO
- outcome [4]: inactive
- outcome [5]: inactive
- outcome [6]: inactive
- outcome [10]: inactive

Structure (SMILES): CC(N)CN (stereo not drawn)
- outcome [4]: inactive
- outcome [7]: inactive
- outcome [10]: inactive
- outcome [9]: inactive

Structure (SMILES): C[C@]12CC[C@@H]3c4ccc(O)cc4CC[C@H]3[C@@H]1CC[C@@H]2OP(=O)(O)O
- outcome [4]: inactive
- outcome [5]: inactive
- outcome [6]: inactive

Structure (SMILES): CC(C(=O)O)c1ccc(C(=O)c2cccs2)cc1 (stereo not drawn)
- outcome [4]: inactive
- outcome [5]: inactive
- outcome [6]: inactive

Structure (SMILES): CCCCCCCC/C=C\CCCCCCCC(=O)OCCCC
- outcome [4]: inactive
- outcome [7]: inactive
- outcome [8]: inactive

Structure (SMILES): CCC(C=O)CC
- outcome [4]: inactive
- outcome [7]: inactive
- outcome [10]: inactive
- outcome [9]: inactive

Structure (SMILES): CN1CCN(C2=Nc3ccccc3Sc3ccc(Cl)cc32)CC1
- outcome [4]: inactive
- outcome [5]: inactive

Structure (SMILES): CC(=O)Oc1cc(C(C)C)c(OCCN(C)C)cc1C
- outcome [4]: inactive
- outcome [5]: inactive
- outcome [6]: inactive

Structure (SMILES): Cc1cccc(O)c1N
- outcome [4]: inactive
- outcome [7]: inactive
- outcome [10]: inactive
- outcome [9]: inactive

Structure (SMILES): CCC(C)(C)CC
- outcome [4]: inactive
- outcome [5]: inactive
- outcome [6]: inactive

Structure (SMILES): COC(C)OC
- outcome [4]: inactive
- outcome [7]: inactive
- outcome [8]: inactive
- outcome [9]: inactive

Structure (SMILES): N[C@@H](CCC(=O)Nc1ccc([N+](=O)[O-])cc1)C(=O)O
- outcome [4]: inactive
- outcome [5]: inactive
- outcome [6]: inactive
- outcome [10]: inactive

Structure (SMILES): Cc1c(N=C=O)cccc1N=C=O
- outcome [4]: inactive
- outcome [5]: inactive
- outcome [6]: inactive
